Results on 35 molecules are retold here after PubChem BioAssay (Tox21).

Results filed as inconclusive are left out. Where a call stands in place of a potency, no number is given. A number with no mark means an inactive call. Activity calls are given as the source filed them. The call rests on the fitted dose curve; in most records, active means well fitted cell-killing curve with a large enough effect in the repeat runs; inconclusive means weak or mixed curves, or effect the other way; inactive means no such curve, though single readings can be large or run the other way.

One assay can be described thus: qHTS assay to identify small molecule antagonists of the glucocorticoid receptor (GR) signaling pathway - cell viability counter screen (AID 720693). Further: nearly all actives have a fitted effect of over 55% in size. As to conditions: GR-bla HeLa viability, CellTiter-Glo luminescence, 18 h, with 5 nM dexamethasone present; series mostly up to 58.5 µM. (qHTS replaces the single test concentration by a dilution series.)
For `c1coc(Cn2cccc2)c1`, the call was inactive.

On to `CN(C)CCCN(C)C`, for which the viability change, negative = cytotoxic was 3.46% [at 7.04 µM].

In the case of `C=CC(C)(CCC=C(C)C)OC(=O)C(C)C` (stereo unspecified), the result was inactive.

Take `CC[C@@]1(c2ccccc2)NC(=O)N(C)C1=O`: the result was inactive.

On to `CCCCNCC`, for which the result was inactive.

Take `CCC(=O)OCCOc1ccccc1`: the call was inactive.

Take `CCN(CC)CC`: the molecule was classed as inactive.

Take `C=CCn1cc[n+](C)c1`: the call was inactive.

Take `CCCCN(CCCC)CCCCCCN(CCCC)CCCC`: the molecule was classed as inactive.

With `C/C=C(\C)C(=O)OC/C=C(\C)CCC=C(C)C`, the outcome was inactive.

Take `CCCCN1C(=O)c2ccccc2C1=O`: the call was inactive.

Another assay is described as follows: qHTS assay for identifying genotoxic compounds that show differential cytotoxicity against isogenic chicken DT40 cell lines with known DNA damage response pathways - wild type cell line (AID 743012). Further: nearly all actives have a fitted effect of over 60% in size. As to conditions: DT40 wild type chicken cells viability, CellTiter-Glo, 40 h; series mostly up to 68.4 µM. In a few lines:
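Wild-type DT40 cells (300/well) exposed to compounds for 40 hours at 37 C/5% CO2. Viability read by CellTiter-Glo luminescence after 30 min at room temperature.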
`O=C(O)Cc1ccccc1Oc1ccc(Cl)cc1Cl`: the Potency result was “inactive”.

As for `CC(C)c1cc(C(C)C)cc(C(C)C)c1`, the Potency entry is “inactive”.

Regarding `CN(C)CCc1c[nH]c2ccc(CS(=O)(=O)N3CCCC3)cc12`, the Potency result was “inactive”.

Regarding `CC(C)(O)c1ccc(C(C)(C)O)cc1`, the Potency result is “inactive”.

With `COc1cc2nc(N3CCN(C(=O)C4CCCO4)CC3)nc(N)c2cc1OC` (stereo unspecified), the Potency entry is “inactive”.

As for `Cc1cc(C)c(C)c(C)c1`, the Potency entry was “inactive”.

Take `Cc1ccc(S(=O)(=O)NC(=O)NN2CC3CCCC3C2)cc1` (stereo unspecified): the Potency result was “inactive”.

Turning to `CCCCCCCCCCCC(C)=O`, the Potency entry was “inactive”.

In the case of `CC[N+](C)(CC)CC`, the Potency entry was “inactive”.

Regarding `CC(=O)Oc1ccc(C(C)=O)cc1`, the Potency entry was “inactive”.

For the molecule `CCN1CCN(C(=O)N[C@@H](C(=O)N[C@@H]2C(=O)N3[C@@H]2SC(C)(C)[C@H]3C(=O)O)c2ccccc2)C(=O)C1=O`, the Potency entry is “inactive”.

Turning to `CC1(C)CC(N)CC(C)(C)N1`, the Potency result was “inactive”.

Take `O=C(OOC(=O)c1ccccc1)c1ccccc1`: the Potency entry is “inactive”.

For `N#CC1(N)CCCCC1`, the Potency result was “inactive”.

As to `CC(=O)SCC(CC(=O)c1ccc(C)cc1)C(=O)O` (stereo unspecified), the Potency entry is “inactive”.

With `COc1cc(C(=O)NC2CCCNC2)cc(OC)c1OC` (stereo unspecified), the Potency entry was “inactive”.

As for `C=COCCCCO`, the Potency entry is “inactive”.

Consider `CC(C)=CCC/C(C)=C\C#N`, for which the Potency result was “inactive”.

Turning to `CCCCCCCCS(=O)(=O)O`, the Potency result was “inactive”.

Consider `Cc1cc(N)no1`, for which the Potency entry was “inactive”.

Take `CC1(C)S[C@@H]2[C@H](NC(=O)Cc3ccccc3)C(=O)N2[C@H]1C(=O)O` (tested in a mixture with another compound): the Potency entry was “inactive”.

`O=Cc1ccc(C(=O)O)cc1`: the Potency entry was “inactive”.

Take `CCC(C)(C)C`: the Potency entry is “inactive”.

On to `O=C(c1ccccc1)c1cccc(O)c1`, for which the Potency result is “inactive”.

For `c1coc(Cn2cccc2)c1`, the Potency entry is “inactive”.

For `CN(C)CCCN(C)C`, the activity change, negative = cytotoxicity was -5.84% [at 8.52 µM].

For `C=CC(C)(CCC=C(C)C)OC(=O)C(C)C` (stereo unspecified), the Potency entry is “inactive”.

`CC[C@@]1(c2ccccc2)NC(=O)N(C)C1=O`: the Potency result is “inactive”.

For `CCCCNCC`, the Potency result was “inactive”.

As for `CCC(=O)OCCOc1ccccc1`, the Potency entry is “inactive”.

As to `CCN(CC)CC`, the Potency entry was “inactive”.

`C=CCn1cc[n+](C)c1`: the Potency entry was “inactive”.

Turning to `CCCCN(CCCC)CCCCCCN(CCCC)CCCC`, the Potency entry was “inactive”.

On to `C/C=C(\C)C(=O)OC/C=C(\C)CCC=C(C)C`, for which the Potency result is “inactive”.

In the case of `CCCCN1C(=O)c2ccccc2C1=O`, the Potency result is “inactive”.

Another assay is described as follows: qHTS assay for identifying genotoxic compounds that show differential cytotoxicity against isogenic chicken DT40 cell lines with known DNA damage response pathways - Rev3 mutant cell line (AID 743014). Further: nearly all actives have a fitted effect of over 55% in size. Conditions: chicken DT40 Rev3-/- viability, CellTiter-Glo, 40 h; series mostly up to 68.4 µM.
Take `O=C(O)Cc1ccccc1Oc1ccc(Cl)cc1Cl`: the Potency entry is “inactive”.

Take `CC(C)c1cc(C(C)C)cc(C(C)C)c1`: the Potency entry is “inactive”.

`CN(C)CCc1c[nH]c2ccc(CS(=O)(=O)N3CCCC3)cc12`: the Potency entry was “inactive”.

As to `CC(C)(O)c1ccc(C(C)(C)O)cc1`, the Potency result was “inactive”.

Regarding `COc1cc2nc(N3CCN(C(=O)C4CCCO4)CC3)nc(N)c2cc1OC` (stereo unspecified), the Potency result is “inactive”.

`Cc1cc(C)c(C)c(C)c1`: the Potency entry was “inactive”.

As for `Cc1ccc(S(=O)(=O)NC(=O)NN2CC3CCCC3C2)cc1` (stereo unspecified), the Potency entry was “inactive”.

In the case of `CCCCCCCCCCCC(C)=O`, the Potency result was “inactive”.

For the molecule `CC[N+](C)(CC)CC`, the Potency result is “inactive”.

As for `CC(=O)Oc1ccc(C(C)=O)cc1`, the Potency entry was “inactive”.

Take `CCN1CCN(C(=O)N[C@@H](C(=O)N[C@@H]2C(=O)N3[C@@H]2SC(C)(C)[C@H]3C(=O)O)c2ccccc2)C(=O)C1=O`: the Potency entry is “inactive”.

With `CC1(C)CC(N)CC(C)(C)N1`, the Potency result was “inactive”.

On to `O=C(OOC(=O)c1ccccc1)c1ccccc1`, for which the Potency entry is “inactive”.

As to `N#CC1(N)CCCCC1`, the Potency entry is “inactive”.

As for `CC(=O)SCC(CC(=O)c1ccc(C)cc1)C(=O)O` (stereo unspecified), the Potency entry is “inactive”.

`COc1cc(C(=O)NC2CCCNC2)cc(OC)c1OC` (stereo unspecified): the Potency result is “inactive”.

For `C=COCCCCO`, the Potency entry was “inactive”.

Turning to `CC(C)=CCC/C(C)=C\C#N`, the Potency result is “inactive”.

With `CCCCCCCCS(=O)(=O)O`, the Potency result was “inactive”.

As for `Cc1cc(N)no1`, the Potency result is “inactive”.

With `CC1(C)S[C@@H]2[C@H](NC(=O)Cc3ccccc3)C(=O)N2[C@H]1C(=O)O` (tested in a mixture with another compound), the Potency entry was “inactive”.

Turning to `O=Cc1ccc(C(=O)O)cc1`, the Potency result was “inactive”.

For the molecule `CCC(C)(C)C`, the Potency entry is “inactive”.

On to `O=C(c1ccccc1)c1cccc(O)c1`, for which the Potency entry was “inactive”.

Regarding `c1coc(Cn2cccc2)c1`, the Potency result was “inactive”.

Regarding `CN(C)CCCN(C)C`, the activity, negative = cytotoxicity was -13% [at 8.53 µM].

For the molecule `C=CC(C)(CCC=C(C)C)OC(=O)C(C)C` (stereo unspecified), the Potency result is “inactive”.

For `CC[C@@]1(c2ccccc2)NC(=O)N(C)C1=O`, the Potency entry was “inactive”.

On to `CCCCNCC`, for which the Potency entry is “inactive”.

Take `CCC(=O)OCCOc1ccccc1`: the Potency entry is “inactive”.

For the molecule `CCN(CC)CC`, the Potency result was “inactive”.

With `C=CCn1cc[n+](C)c1`, the Potency entry is “inactive”.

Turning to `CCCCN(CCCC)CCCCCCN(CCCC)CCCC`, the Potency entry is “inactive”.

Turning to `C/C=C(\C)C(=O)OC/C=C(\C)CCC=C(C)C`, the Potency entry was “inactive”.

On to `CCCCN1C(=O)c2ccccc2C1=O`, for which the Potency result was “inactive”.
